The source made the active and inactive calls. Unless noted, no rule for the calls is given here.
How the values were obtained:
[1] = compounds binding Alexa647 anti-His antibody – biochemical, small-molecule microarray, 635 nm fluorescence, artefact control for SMM control protein annotation, primary screen (AID 1128); conditions: higher = more signal;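 also: score merges feature fluorescence with signal-to-noise for each printed compound spot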
[2] = test system: Human papillomavirus type 1a E7 protein (residues 1-88); test: HPV1a E7 small-molecule binders, primary screen, biochemical, small-molecule microarray, residues 1-88, 635 nm (AID 1129); conditions: small-molecule microarray binding, fluorescence 635 nm; higher = more signal
[3] = target: Focal adhesion kinase 1 (Homo sapiens) (UniProt Q05397); test: PTK2 protein binding on printed compound slides – biochemical, small-molecule microarray, 635/667 nm fluorescence, BSA, DTT, primary screen (AID 1130); conditions: 635 nm fluorescence, higher = more signal;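 also: composite of spot emission at 667 nm and signal to noise over triplicate slides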
[4] = test system: Fibrinogen (Alexa647-labelled); test: Alexa647-fibrinogen binding to printed small molecules – biochemical, small-molecule microarray, 635/667 nm fluorescence, artefact control for SMM control-protein annotation, profiling panel (AID 1131); conditions: fibrinogen-A647 binding fluorescence, higher = more signal;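 also: z-score merges 667 nm fluorescence with per-spot signal-to-noise over triplicate slides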
[5] = target: Follistatin (Homo sapiens) (UniProt P19883); test: FST protein binding to printed compounds – biochemical, small-molecule microarray, 635/667 nm fluorescence, primary screen (AID 1132); conditions: 635 nm fluorescence, higher = more signal
[6] = target: Fibroblast growth factor 2 (Homo sapiens) (UniProt P09038); test: basic fibroblast growth factor binding to printed compounds – biochemical, small-molecule microarray, 635/667 nm fluorescence, primary screen (AID 1133); conditions: FGF2, fluorescence 635/667, higher = more signal
[7] = JC-1 mitochondrial potential readout, lung cancer cells – cell-based, A549, JC-1 fluorescence, basal, 24 h, 100 nL, profiling panel (AID 1138); conditions: higher = more signal;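 also: A549 lung adenocarcinoma cells under basal conditions with no added stimulus; test concentration not given here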
Lefty1 = Lefty1 protein binding to printed compounds – biochemical, small-molecule microarray, 635/667 nm fluorescence, primary screen (AID 1139); conditions: fluorescence 635/667, higher = more signal
[8] = test system: wheat germ agglutinin (Triticum aestivum), Alexa647-labelled; test: Alexa647-WGA lectin binding to printed small molecules – biochemical, small-molecule microarray, 635/667 nm fluorescence, artefact control for SMM control-protein annotation, profiling panel (AID 1140); conditions: WGA-A647 binding, 635 nm fluorescence, higher = more signal;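 also: score merges 667 nm feature emission with signal to noise over triplicate slides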
[9] = target: Luciferin 4-monooxygenase (Photinus pyralis) (UniProt P08659); test: inhibition of purified Photinus pyralis luciferase – biochemical, luminescence, purified enzyme, 2006 set, primary screen (AID 1141); conditions: purified firefly luciferase, SteadyGlo luminescence, 30 min; higher = more signal, called active from +8 up or from −8 down;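 also: cell-free assay with purified firefly luciferase at 100 ng per well in PBS; test concentration not given here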
[10] = test system: Wnt5a (protein binding on small-molecule microarray); test: small molecules binding Wnt5a protein – biophysical, small-molecule microarray, 635/667 nm fluorescence, primary screen (AID 1142); conditions: 635 nm fluorescence, higher = more signal;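 also: fluorescence read at 667 nm with signal to noise per printed feature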
[11] = ATP-based viability of Huh7 replicon cells – cell-based, CellTiter-Glo luminescence, basal, 48 h, cytotoxicity control for HCV replication inhibitor project, primary screen (AID 1143); conditions: higher = more signal, called active from +8 up or from −8 down;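 also: Huh7 hepatoma cells carrying a hepatitis C replication reporter with no stimulus; test concentration not given here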
[12] = Pseudomonas biofilm growth suppression – PAO1 strain, BacTiter-Glo luminescence, LB-PBS, primary screen (AID 1144); conditions: P. aeruginosa PAO1 biofilm, 12 h, higher = more signal
[13] = basal CRE-LacZ reporter activity in PC12 – cell-based, unstimulated, primary screen (AID 1145); conditions: no forskolin, luminescence, 4.5 h, higher = more signal, called active from +8 up or from −8 down
[14] = forskolin-driven CRE-LacZ activity in PC12 – cell-based, CRE-LacZ reporter, forskolin-stimulated, primary screen (AID 1146); conditions: luminescence, 4.5 h, higher = more signal, called active from +8 up or from −8 down;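 also: PC12 cells with 6xCRE LacZ reporter stimulated by forskolin 10 µM; beta-galactosidase reporter signal reflecting CREB driven transcription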
[15] = target: Streptavidin (Streptomyces avidinii) (UniProt P22629); test: compounds binding control protein streptavidin – biophysical, small-molecule microarray, 635/667 nm fluorescence, artefact control for SMM compound annotation, primary screen (AID 1147); conditions: higher = more signal;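 also: signal reflects streptavidin binding to arrayed compounds as a control protein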
[16] = probe aInhba binding on compound microarray – biochemical, small-molecule microarray, 635/667 nm fluorescence, primary screen (AID 1148); conditions: higher = more signal;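 also: score merges 667nm spot fluorescence with signal-to-noise for antibody binding to printed compounds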
Torsin-1A (Homo sapiens) [17] = target: Torsin-1A (Homo sapiens) (UniProt O14656); test: TOR1A wild-type binding on microarray – cell lysate, small-molecule microarray, lysate, 635/667 nm, primary screen (AID 1149); conditions: COS7 hTOR1A-WT lysate, 635 nm fluorescence, higher = more signal
Torsin-1A (Homo sapiens) [18] = target: Torsin-1A (Homo sapiens) (UniProt O14656); test: torsin A mutant lysate binding on microarrays – cell lysate, small-molecule microarray, COS7 lysate, 635/667 nm fluorescence, primary screen (AID 1150); conditions: COS7 hTOR1A mutant lysate, 635 nm fluorescence, higher = more signal;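 also: score pools 667 nm emission and signal to noise measuring lysate protein binding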
[19] = test system: Sonic hedgehog protein (Shh); test: Sonic hedgehog microarray binding compounds – biochemical, small-molecule microarray, 635/667 nm fluorescence, primary screen (AID 1151); conditions: 635 nm fluorescence, higher = more signal;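 also: Shh protein binding to compounds spotted on small-molecule microarray slides; score combines spot fluorescence intensity with signal-to-noise across triplicate slides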

Sequence of Fibroblast growth factor 2 (Homo sapiens) (P09038 whole entry, looked up): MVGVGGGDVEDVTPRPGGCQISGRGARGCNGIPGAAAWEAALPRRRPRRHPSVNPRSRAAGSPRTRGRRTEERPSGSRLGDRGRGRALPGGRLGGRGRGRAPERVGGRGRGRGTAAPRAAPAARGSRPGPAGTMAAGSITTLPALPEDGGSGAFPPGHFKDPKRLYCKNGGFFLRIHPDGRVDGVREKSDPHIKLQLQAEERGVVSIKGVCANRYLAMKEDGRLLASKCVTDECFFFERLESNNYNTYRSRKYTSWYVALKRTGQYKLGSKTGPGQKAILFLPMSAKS
Sequence of Torsin-1A (Homo sapiens) (O14656 whole entry, looked up): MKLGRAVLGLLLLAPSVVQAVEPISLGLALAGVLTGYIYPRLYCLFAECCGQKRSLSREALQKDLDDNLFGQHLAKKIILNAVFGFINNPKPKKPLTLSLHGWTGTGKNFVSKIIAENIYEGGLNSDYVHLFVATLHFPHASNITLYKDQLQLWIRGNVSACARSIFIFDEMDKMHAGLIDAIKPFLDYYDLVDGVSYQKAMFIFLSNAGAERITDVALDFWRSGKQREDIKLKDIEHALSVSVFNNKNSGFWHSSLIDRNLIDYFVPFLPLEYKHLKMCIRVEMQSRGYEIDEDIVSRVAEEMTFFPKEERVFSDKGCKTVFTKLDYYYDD
Sequence of Focal adhesion kinase 1 (Homo sapiens) (Q05397 whole entry, looked up): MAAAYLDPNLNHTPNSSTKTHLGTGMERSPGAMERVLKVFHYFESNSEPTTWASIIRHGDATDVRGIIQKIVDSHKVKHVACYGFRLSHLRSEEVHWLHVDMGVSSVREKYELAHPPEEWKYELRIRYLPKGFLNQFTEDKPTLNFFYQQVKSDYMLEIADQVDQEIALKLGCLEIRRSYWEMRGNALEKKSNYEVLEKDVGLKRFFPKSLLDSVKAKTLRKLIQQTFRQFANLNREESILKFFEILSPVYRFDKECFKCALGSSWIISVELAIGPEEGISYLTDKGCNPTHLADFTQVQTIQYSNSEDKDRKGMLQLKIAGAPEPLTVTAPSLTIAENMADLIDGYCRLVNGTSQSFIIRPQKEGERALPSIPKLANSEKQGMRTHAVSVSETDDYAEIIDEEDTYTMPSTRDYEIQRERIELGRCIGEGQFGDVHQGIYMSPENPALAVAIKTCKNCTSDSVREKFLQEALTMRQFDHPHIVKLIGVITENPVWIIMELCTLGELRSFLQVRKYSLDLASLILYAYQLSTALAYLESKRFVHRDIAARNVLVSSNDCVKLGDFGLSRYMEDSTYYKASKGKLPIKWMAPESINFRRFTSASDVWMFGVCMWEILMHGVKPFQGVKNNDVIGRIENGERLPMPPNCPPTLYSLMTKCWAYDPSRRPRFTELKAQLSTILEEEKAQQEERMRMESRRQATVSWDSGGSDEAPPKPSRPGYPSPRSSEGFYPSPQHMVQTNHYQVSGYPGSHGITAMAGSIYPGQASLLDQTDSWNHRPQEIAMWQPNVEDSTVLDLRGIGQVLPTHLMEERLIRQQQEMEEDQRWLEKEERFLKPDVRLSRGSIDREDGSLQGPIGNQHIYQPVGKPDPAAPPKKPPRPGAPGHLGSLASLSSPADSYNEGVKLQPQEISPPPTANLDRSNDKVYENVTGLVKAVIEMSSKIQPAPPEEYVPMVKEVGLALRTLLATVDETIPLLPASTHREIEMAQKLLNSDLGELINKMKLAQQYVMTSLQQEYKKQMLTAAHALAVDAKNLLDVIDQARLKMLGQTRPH
Sequence of Follistatin (Homo sapiens) (P19883 whole entry, looked up): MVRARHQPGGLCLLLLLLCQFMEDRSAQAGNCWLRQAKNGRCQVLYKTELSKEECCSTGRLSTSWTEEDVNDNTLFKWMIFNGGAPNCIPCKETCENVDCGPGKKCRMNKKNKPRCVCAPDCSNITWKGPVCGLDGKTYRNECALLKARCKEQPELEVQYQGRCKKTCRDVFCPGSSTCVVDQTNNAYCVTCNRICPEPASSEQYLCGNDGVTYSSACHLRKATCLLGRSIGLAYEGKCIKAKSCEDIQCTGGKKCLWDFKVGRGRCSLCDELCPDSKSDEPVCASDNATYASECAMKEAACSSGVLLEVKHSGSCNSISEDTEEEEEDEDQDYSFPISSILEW
Sequence of Streptavidin (Streptomyces avidinii) (P22629 whole entry, looked up): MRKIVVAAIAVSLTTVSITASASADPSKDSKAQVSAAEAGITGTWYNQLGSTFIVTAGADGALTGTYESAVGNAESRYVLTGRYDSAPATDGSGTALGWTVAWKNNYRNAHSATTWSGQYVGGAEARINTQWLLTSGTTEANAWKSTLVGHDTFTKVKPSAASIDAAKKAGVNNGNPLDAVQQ
Sequence of Luciferin 4-monooxygenase (Photinus pyralis) (P08659 whole entry, looked up): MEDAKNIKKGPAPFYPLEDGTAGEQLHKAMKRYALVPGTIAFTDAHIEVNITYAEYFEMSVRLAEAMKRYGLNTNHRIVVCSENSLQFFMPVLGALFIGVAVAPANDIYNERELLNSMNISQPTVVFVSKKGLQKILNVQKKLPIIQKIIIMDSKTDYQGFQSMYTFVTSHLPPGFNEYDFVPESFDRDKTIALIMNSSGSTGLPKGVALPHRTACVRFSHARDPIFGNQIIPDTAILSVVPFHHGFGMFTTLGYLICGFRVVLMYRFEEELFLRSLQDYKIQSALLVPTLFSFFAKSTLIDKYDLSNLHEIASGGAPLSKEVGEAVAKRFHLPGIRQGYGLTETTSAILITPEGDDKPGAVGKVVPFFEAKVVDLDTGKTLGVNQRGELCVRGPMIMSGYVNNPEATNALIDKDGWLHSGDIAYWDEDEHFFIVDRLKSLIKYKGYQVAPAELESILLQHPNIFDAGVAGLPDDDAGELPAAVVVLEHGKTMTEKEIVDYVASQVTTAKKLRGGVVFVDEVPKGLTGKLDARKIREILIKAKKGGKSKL

| SMILES | composite z-score [1] | composite z-score [2] | composite z-score [3] | composite z-score [4] | composite z-score [5] | composite z-score [6] | z-score [7] | composite z-score (Lefty1) | composite z-score [8] | z-score [9] | composite z-score [10] | z-score [11] | z-score [12] | z-score [13] | z-score [14] | composite z-score [15] | composite z-score [16] | composite z-score (Torsin-1A (Homo sapiens) [17]) | composite z-score (Torsin-1A (Homo sapiens) [18]) | composite z-score [19] |
| --- | --- | --- | --- | --- | --- | --- | --- | --- | --- | --- | --- | --- | --- | --- | --- | --- | --- | --- | --- | --- |
| CC(C)(C)OC(=O)CC[C@@]1(C(=O)NCCN2CCOCC2)N=C(c2ccc(OCCCO)cc2)O[C@@H]1c1ccccc1 | 1.37 | 1.19 | 0.111 | 1.01 | 1.28 | 0.695 | 1.59 | 0.499 | 1.22 | -1.66 (inactive) | 0.739 | 0.256 (inactive) | 0.174 (inactive) | -1.33 (inactive) | -0.998 (inactive) | 1.12 | 0.248 | 0.388 | -0.522 | 0.306 |
| CCCNC(=O)[C@@H]1c2ccccc2C(=O)N(Cc2ccccc2)[C@H]1c1ccc(CO)cc1 | 1.88 | -0.081 | -0.255 | 0.213 | 0.122 | -0.193 | -0.109 | -0.82 | 0.935 | -0.322 (inactive) | -0.0869 | -1.98 (inactive) | -0.112 (inactive) | -0.179 (inactive) | 0.0988 (inactive) | 0.624 | -0.0405 | -0.468 | -0.221 | -0.461 |
| CC(C)Cc1ccc(CN2CC[C@@H](NS(=O)(=O)c3ccccc3)C2)cc1 | 0.441 | -0.593 | -0.0553 | -1.02 | 0.797 | -0.0321 | -0.641 | 0.477 | -0.654 | 0.826 (inactive) | -0.353 | -5.08 (inactive) | -0.721 (inactive) | 0.224 (inactive) | -0.138 (inactive) | -0.369 | -0.188 | -0.957 | -0.274 | 1.45 |
| O=C1OCC=C[C@H]2OC34C=CCN(c5ccc(Cl)cc5)C(=O)[C@H]3N(CCCCCCO)C(=O)[C@@H]4[C@@H]12 (stereo not given in full) | 1.41 | -0.777 | -0.209 | -2.01 | -1.57 | -0.705 | 1.82 | -1.09 | -0.892 | -0.71 (inactive) | -0.557 | -0.652 (inactive) | 1.36 (inactive) | 1.41 (inactive) | -0.0889 (inactive) | -0.857 | -0.0494 | -1.39 | -1.21 | -0.38 |
| C=CC[C@@]1(C(=O)N2CCOCC2)N=C(c2ccc(OCCCO)cc2)O[C@@H]1c1ccccc1N=[N+]=[N-] | 1.58 | 1.24 | 0.304 | 0.752 | 1.33 | 1.05 | 0.0318 | 0.135 | 1.13 | -11.4 (active) | 0.331 | -4.09 (inactive) | -0.726 (inactive) | -0.333 (inactive) | -1.34 (inactive) | 1.73 | 0.2 | 0.41 | 0.386 | 0.0055 |
| CCOC(=O)C[C@H]1[C@H](OC(=O)c2ccc(C(=O)c3ccccc3)cc2)[C@@H](NC(=O)C2CCCCC2)c2cc(OCCCO)ccc2N1C(=O)c1ccccc1 | 0.447 | 0.881 | 0.211 | 0.636 | 0.27 | 0.0816 | 2.14 | 0.166 | 0.203 | -0.46 (inactive) | 0.177 | -0.361 (inactive) | 0.441 (inactive) | 2.06 (inactive) | -0.0298 (inactive) | 0.767 | 0.58 | 0.342 | 0.358 | 1.31 |
| C=CCC(OC(C)=O)[C@@H]1[C@@H](N(Cc2ccc(-c3cccc(C(F)(F)F)c3)o2)C(=O)c2ccc(C)cc2)c2cc(OCCCO)ccc2N1C(=O)c1ccc(-c2ccccc2)cc1 (stereo not given in full) | -0.488 | -0.626 | 0.134 | -0.238 | 0.65 | 0.0875 | 2.31 | 0.899 | 0.639 | -1.4 (inactive) | 0.0167 | 0.224 (inactive) | -0.747 (inactive) | -0.463 (inactive) | -0.183 (inactive) | 0.535 | 0.0154 | -0.245 | -0.141 | 1.32 |
| CCOC(=O)C1=CC[C@@H](c2ccccc2)N(S(=O)(=O)c2ccc(C)cc2)[C@H]1C(=O)OCC | 0.558 | 1.2 | 1.17 | 0.0499 | 0.305 | -0.128 | 1.84 | -0.238 | 0.951 | 0.693 (inactive) | 0.3 | -4.23 (inactive) | 1.43 (inactive) | -0.415 (inactive) | -0.76 (inactive) | 0.491 | 0.421 | 0.59 | 0.523 | -0.189 |
| COc1ccc(C#Cc2ccc3c(c2)[C@]2(C(=O)N3)[C@H](c3ccc(O)cc3)N3[C@H](c4ccccc4)[C@H](c4ccccc4)OC(=O)[C@H]3[C@@H]2C(=O)NC[C@H](O)c2ccccc2)cc1 | 1.35 | 1.21 | 0.32 | 0.556 | 1.03 | 0.487 | -1.26 | 0.751 | 1.01 | -0.835 (inactive) | 0.365 | -3.5 (inactive) | -0.654 (inactive) | -0.0246 (inactive) | -1.12 (inactive) | 0.153 | -0.0606 | 0.215 | 0.488 | 1.05 |

Reference: PubChem BioAssay
